Results published in PubChem BioAssay.
The source made the active and inactive calls.

Experiments:
[1] = binders of probe aFSTL3 on microarray, primary screen, stem cell growth factor project, biochemical, small-molecule microarray, fluorescence 635/667 (AID 1064); conditions: higher = more signal;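 further: measures binding of the biotinylated anti-FSTL3 antibody to printed compounds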
[2] = binders from COS7 lysate, DM2A8 probe, primary screen, torsin A project, cell lysate, small-molecule microarray, fluorescence 635/667 (AID 1065); conditions: higher = more signal, COS7 lysate expressing mutant human TOR1A
[3] = binders of probe aFGF2 on microarray, primary screen, stem cell growth factor project, biochemical, small-molecule microarray, fluorescence 635/667 (AID 1067); conditions: higher = more signal;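 further: measures binding of biotinylated aFGF2 protein to printed compounds on slides; z-score merges feature fluorescence and signal-to-noise across triplicate slides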
[4] = binders of probe aFGF10 on microarray, primary screen, stem cell growth factor project, biochemical, small-molecule microarray, fluorescence 635/667 (AID 1071); conditions: higher = more signal;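 further: score merges 667 nm spot intensity and signal to noise from triplicate slides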
[5] = target: Neurogenic locus notch homolog protein 2 (Homo sapiens) (UniProt Q04721); experiment: Notch2 binders on small-molecule microarrays, primary screen, biochemical, small-molecule microarray, 635 nm fluorescence, stem cell growth factors (AID 1073); conditions: Notch2 binding, higher = more signal
[6] = target: Pro-neuregulin-1, membrane-bound isoform (Homo sapiens) (UniProt Q02297); experiment: NRG1 binders on small-molecule microarrays, primary screen, psychiatric disease protein project, biochemical, small-molecule microarray, fluorescence 635/667 (AID 1075); conditions: NRG1 binding, 635 nm fluorescence, higher = more signal;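 further: score combines 667 nm spot fluorescence with signal to noise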
[7] = tested on: Neuregulin-1 EGF-like domain; experiment: binders of neuregulin-1 EGF-like domain, primary screen, biochemical, small-molecule microarray, 635 nm fluorescence (AID 1081); conditions: small-molecule microarray binding, higher = more signal;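 further: binding of the protein to compounds printed on small-molecule microarray slides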
[8] = FRG1 promoter luciferase signal modulators, primary screen, FRG1 inhibition for FSHD, cell-based, C2C12 myotubes, firefly/Renilla luciferase, luminescence (AID 1084); conditions: higher = more signal, called active from +8 up or from −8 down
[9] = binders of probe aFST on microarray, primary screen, stem cell growth factor project, biochemical, small-molecule microarray, fluorescence 635/667 (AID 1086); conditions: higher = more signal;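 further: score merges 667 nm fluorescence with signal-to-noise of each printed compound spot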
[10] = binders of probe aHhip on microarray, primary screen, stem cell growth factor project, biochemical, small-molecule microarray, fluorescence 635/667 (AID 1087); conditions: higher = more signal;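 further: score merges spot fluorescence at 667nm with spot signal to noise ratio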
[11] = tested on: PRMT1 (protein arginine N-methyltransferase 1); experiment: PRMT1 binders on small-molecule microarrays, primary screen, biochemical, small-molecule microarray, 635 nm fluorescence (AID 1088); conditions: small-molecule microarray binding, higher = more signal;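 further: binding of Prmt1 protein to compounds spotted on small-molecule microarray slides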
[12] = yeast growth modulation, basal conditions, primary screen, YJM789 clinical isolate, OD600, 24 h (AID 1089);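 further: growth of clinical yeast isolate S. cerevisiae YJM 789 seeded 1000 cells per well; test concentration not given here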; conditions: S. cerevisiae YJM789 growth, higher = more signal, called active from +8 up or from −8 down
[13] = fission yeast growth modulation, primary screen, strain 972, OD600, 24 h, no modulator (AID 1090);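 further: basal condition with compound alone and no growth modifier present; test concentration not given here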; conditions: S. pombe 972 growth, higher = more signal, called active from +8 up or from −8 down
[14] = S. cerevisiae growth modulation with rapamycin, primary screen, strain BY4716, OD600, 96 h (AID 1091); conditions: higher = more signal, called active from +8 up or from −8 down; further: test concentration not given here
[15] = target: Torsin-1A-interacting protein 2 (Homo sapiens) (UniProt Q8NFQ8); experiment: LULL1 binders on small-molecule microarray, primary screen, cell lysate, human LULL1 lysate, 635/667 nm fluorescence (AID 1092); conditions: hLULL1 lysate binding, 635 nm fluorescence, higher = more signal;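 further: probe is lysate of COS7 cells overexpressing human LULL1; score merges per-feature 667 nm fluorescence with signal-to-noise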
[16] = E. coli growth modulation, two-sided OD650, primary screen, E. coli filamentation project, strain DRC41, 24 h (AID 1093); conditions: OD650, 24 h, higher = more signal, called active from +8 up or from −8 down;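 further: MC1000 strain lacking acrAB efflux and sulA so SOS filamentation is blocked; test concentration not given here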
[17] = small-molecule microarray binders of probe aLefty2, primary screen, biochemical, biotinylated probe, 635/667 nm fluorescence (AID 1094); conditions: higher = more signal;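 further: score merges spot fluorescence near 667 nm with spot signal-to-noise ratio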
[18] = tested on: Noggin (protein binding on small-molecule microarray); experiment: Noggin binders on small-molecule microarray, primary screen, biochemical, 635/667 nm fluorescence (AID 1095); conditions: 635 nm fluorescence, higher = more signal;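 further: score merges 667 nm feature fluorescence with signal to noise over triplicate slides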
[19] = target: Neurogenic locus notch homolog protein 3 (Homo sapiens) (UniProt Q9UM47); experiment: NOTCH3 binders on small-molecule microarray, primary screen, biochemical, 635/667 nm fluorescence (AID 1096); conditions: NOTCH3 binding, 635 nm fluorescence, higher = more signal
[20] = small-molecule microarray binders of probe aEGFR, primary screen, biochemical, biotinylated probe, 635/667 nm fluorescence (AID 1097); conditions: higher = more signal;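 further: probe is a biotinylated anti-EGFR antibody binding compounds printed on slides; score combines fluorescence near 667 nm and signal to noise of each spot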

Pro-neuregulin-1, membrane-bound isoform (Homo sapiens), sequence (Q02297 whole entry, looked up, the tested form may be a part, canonical isoform): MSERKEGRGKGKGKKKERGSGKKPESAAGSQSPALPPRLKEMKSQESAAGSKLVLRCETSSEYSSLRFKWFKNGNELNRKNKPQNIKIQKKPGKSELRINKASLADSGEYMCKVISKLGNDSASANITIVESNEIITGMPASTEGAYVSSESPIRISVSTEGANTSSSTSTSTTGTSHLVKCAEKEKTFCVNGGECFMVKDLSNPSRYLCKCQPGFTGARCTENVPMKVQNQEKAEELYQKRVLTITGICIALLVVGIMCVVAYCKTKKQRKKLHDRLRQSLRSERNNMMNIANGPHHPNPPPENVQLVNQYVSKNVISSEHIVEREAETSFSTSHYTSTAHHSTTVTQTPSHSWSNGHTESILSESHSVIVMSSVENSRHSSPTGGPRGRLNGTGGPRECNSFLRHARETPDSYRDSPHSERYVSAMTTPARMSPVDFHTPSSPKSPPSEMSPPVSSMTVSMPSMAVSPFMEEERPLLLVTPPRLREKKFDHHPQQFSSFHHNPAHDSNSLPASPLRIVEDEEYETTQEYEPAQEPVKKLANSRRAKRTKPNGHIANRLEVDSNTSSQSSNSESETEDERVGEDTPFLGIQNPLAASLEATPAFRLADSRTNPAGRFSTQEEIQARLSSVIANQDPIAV
Neurogenic locus notch homolog protein 3 (Homo sapiens), sequence (Q9UM47 whole entry, looked up): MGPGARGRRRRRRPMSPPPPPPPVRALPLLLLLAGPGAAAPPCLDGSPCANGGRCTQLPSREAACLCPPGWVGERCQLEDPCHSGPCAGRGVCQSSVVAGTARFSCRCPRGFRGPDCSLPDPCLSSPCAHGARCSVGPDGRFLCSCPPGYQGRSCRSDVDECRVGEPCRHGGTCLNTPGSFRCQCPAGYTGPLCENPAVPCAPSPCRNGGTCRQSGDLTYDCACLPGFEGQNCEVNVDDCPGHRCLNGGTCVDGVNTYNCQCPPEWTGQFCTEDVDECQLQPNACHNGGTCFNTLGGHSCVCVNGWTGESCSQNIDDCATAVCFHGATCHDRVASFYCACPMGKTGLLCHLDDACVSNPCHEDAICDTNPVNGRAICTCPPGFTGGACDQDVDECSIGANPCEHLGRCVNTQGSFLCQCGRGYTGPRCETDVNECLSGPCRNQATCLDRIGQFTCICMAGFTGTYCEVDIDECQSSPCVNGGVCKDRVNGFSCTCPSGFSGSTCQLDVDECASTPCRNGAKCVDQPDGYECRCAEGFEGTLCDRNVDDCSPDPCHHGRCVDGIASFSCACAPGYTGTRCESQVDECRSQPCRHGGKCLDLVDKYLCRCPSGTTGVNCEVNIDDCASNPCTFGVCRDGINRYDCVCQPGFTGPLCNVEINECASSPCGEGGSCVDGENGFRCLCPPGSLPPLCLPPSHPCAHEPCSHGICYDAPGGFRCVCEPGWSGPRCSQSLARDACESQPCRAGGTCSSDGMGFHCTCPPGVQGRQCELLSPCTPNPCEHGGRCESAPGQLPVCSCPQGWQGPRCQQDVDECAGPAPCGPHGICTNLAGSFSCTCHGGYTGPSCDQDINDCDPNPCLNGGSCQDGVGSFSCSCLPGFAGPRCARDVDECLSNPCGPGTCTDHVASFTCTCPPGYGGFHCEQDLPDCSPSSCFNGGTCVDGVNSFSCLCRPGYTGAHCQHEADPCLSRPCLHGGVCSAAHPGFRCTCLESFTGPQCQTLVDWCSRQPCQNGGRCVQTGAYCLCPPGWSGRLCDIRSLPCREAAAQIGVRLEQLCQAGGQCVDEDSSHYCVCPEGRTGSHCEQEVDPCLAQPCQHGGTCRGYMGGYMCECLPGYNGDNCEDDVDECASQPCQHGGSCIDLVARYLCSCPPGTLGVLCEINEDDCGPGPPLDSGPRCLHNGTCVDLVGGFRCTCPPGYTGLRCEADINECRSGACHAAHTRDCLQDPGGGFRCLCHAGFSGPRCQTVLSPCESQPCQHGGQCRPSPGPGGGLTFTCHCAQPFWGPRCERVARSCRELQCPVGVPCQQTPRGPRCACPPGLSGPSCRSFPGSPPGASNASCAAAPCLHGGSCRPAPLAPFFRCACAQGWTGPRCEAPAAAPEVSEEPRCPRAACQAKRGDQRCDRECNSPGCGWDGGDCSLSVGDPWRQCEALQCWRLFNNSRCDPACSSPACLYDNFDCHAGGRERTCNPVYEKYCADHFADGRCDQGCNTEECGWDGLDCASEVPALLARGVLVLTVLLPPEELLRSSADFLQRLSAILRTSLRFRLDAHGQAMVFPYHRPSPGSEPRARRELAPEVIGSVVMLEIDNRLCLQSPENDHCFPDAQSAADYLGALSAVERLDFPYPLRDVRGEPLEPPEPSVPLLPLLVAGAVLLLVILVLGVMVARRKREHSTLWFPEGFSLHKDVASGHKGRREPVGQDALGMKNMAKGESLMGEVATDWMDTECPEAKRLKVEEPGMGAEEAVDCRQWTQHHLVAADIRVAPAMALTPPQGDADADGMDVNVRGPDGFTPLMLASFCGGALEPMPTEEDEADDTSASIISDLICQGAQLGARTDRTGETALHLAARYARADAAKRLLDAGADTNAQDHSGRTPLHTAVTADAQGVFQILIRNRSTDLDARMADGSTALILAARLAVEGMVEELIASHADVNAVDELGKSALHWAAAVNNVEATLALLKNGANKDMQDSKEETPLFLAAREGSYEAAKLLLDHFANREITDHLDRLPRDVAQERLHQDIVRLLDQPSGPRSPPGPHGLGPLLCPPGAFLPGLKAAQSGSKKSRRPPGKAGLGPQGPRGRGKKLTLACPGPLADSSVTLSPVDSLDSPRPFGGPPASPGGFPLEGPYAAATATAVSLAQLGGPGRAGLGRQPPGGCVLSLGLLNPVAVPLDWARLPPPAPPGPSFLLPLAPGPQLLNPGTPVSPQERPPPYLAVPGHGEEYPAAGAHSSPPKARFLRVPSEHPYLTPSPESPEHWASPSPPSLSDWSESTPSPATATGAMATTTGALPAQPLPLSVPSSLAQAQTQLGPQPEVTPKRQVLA
Torsin-1A-interacting protein 2 (Homo sapiens), sequence (Q8NFQ8 whole entry, looked up): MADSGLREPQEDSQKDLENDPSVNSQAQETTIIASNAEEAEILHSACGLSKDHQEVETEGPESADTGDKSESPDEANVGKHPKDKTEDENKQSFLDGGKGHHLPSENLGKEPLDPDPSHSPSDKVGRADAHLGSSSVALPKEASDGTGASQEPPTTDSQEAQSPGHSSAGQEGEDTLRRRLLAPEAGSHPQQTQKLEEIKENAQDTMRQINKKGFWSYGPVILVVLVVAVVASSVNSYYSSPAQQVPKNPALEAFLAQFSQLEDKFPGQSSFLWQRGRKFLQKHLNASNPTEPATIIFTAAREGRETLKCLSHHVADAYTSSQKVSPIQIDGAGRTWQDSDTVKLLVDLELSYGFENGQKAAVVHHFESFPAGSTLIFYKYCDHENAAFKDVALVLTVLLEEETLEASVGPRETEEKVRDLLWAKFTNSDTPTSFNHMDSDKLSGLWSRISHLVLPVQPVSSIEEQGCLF

Compound | composite z-score [1] | composite z-score [2] | composite z-score [3] | composite z-score [4] | composite z-score [5] | composite z-score [6] | composite z-score [7] | z-score [8] | composite z-score [9] | composite z-score [10] | composite z-score [11] | z-score [12] | z-score [13] | z-score [14] | composite z-score [15] | z-score [16] | composite z-score [17] | composite z-score [18] | composite z-score [19] | composite z-score [20]
CO[C@H]1COC(=O)CC=C[C@@H](C)[C@H](OC)COC(=O)[C@@H]2CCCN2C(=O)CC=C[C@@H]1C | -0.479 | 2.11 | -0.17 | -0.0728 | -0.162 | -0.591 | 0.87 | -0.273 (inactive) | 0.374 | -0.169 | 1.12 | 0.221 (inactive) | -0.0931 (inactive) | -0.202 (inactive) | -0.328 | 0.619 (inactive) | -0.229 | 1.41 | 0.716 | 0.0115
CCOC(=O)[C@H](Cc1ccccc1)NC(=O)CCC1CC(OC(=O)NCCc2ccc(F)cc2)CC2(CCCC(COC(=O)NCCOC)O2)O1 (stereo not given in full) | -0.584 | 0.114 | -0.0291 | 0.868 | 1.04 | 0.326 | 1.11 | 0.753 (inactive) | 0.169 | -0.248 | 1.46 | 0.197 (inactive) | 0.143 (inactive) | -0.16 (inactive) | 1.73 | 0.769 (inactive) | -0.147 | 0.325 | 0.796 | 0.153
Cc1cc2c(nc1C)CCCCN2CC(C)ON=C1[C@H]2CCn3c(=O)n(-c4ccccc4)c(=O)n3[C@H]2[C@H](O)[C@@H]2O[C@H]12 (stereo not given in full) | -0.455 | 0.288 | 0.0051 | 0.756 | 0.942 | -0.349 | 0.8 | -0.446 (inactive) | 0.557 | -0.0346 | 0.208 | 0.678 (inactive) | -0.167 (inactive) | 0.103 (inactive) | 0.998 | 0.777 (inactive) | 0.106 | 0.439 | 0.258 | -0.0922
COc1ccc(COC(=O)NN=C2C[C@@H](O)[C@@H](O)[C@@H]3[C@@H]4C(=O)N(c5cccc(Oc6ccccc6)c5)C(=O)[C@@H]4CC[C@@H]23)cc1 | 0.809 | -0.107 | -0.0363 | -0.135 | -0.423 | -0.0521 | -0.265 | 0.331 (inactive) | 0.88 | 0.262 | -0.184 | 1.15 (inactive) | 0.897 (inactive) | 0.752 (inactive) | 0.624 | 0.301 (inactive) | 0.162 | -0.516 | -0.732 | -0.0953
Cc1ccc(S(=O)(=O)n2c3ccccc3c3nnc(C(=O)c4ccccc4)nc32)cc1 | -0.474 | 0.338 | -0.0603 | 0.316 | 0.197 | -0.457 | 0.355 | 49.6 (active) | 0.141 | -0.137 | -0.875 | -0.232 (inactive) | -0.683 (inactive) | 0.881 (inactive) | -0.0929 | 0.878 (inactive) | -0.122 | 0.0828 | -0.467 | 0.0099
CCOC(=O)[C@H](CC(C)C)NC(=O)CCC1CC(OC(=O)NCc2ccc3c(c2)OCO3)CC2(CCCC(COC(=O)NCC3CCCCC3)O2)O1 (stereo not given in full) | -0.203 | 1.06 | -0.11 | 0.443 | 0.6 | 0.292 | 1.02 | 0.807 (inactive) | 0.293 | -0.255 | 1.24 | 0.192 (inactive) | -0.0848 (inactive) | -0.113 (inactive) | 1.49 | 0.409 (inactive) | -0.323 | 0.553 | 1.09 | -0.109
CCCNC(=O)OC[C@H]1O[C@H](CCON=C(C)C)C=C[C@@H]1Oc1ccc(OC)cc1 | 0.0684 | -0.152 | -0.0598 | 0.332 | -0.482 | 0.0871 | -0.327 | 0.534 (inactive) | 0.139 | -0.226 | 0.612 | -0.578 (inactive) | -5.54 (inactive) | 0.0158 (inactive) | 0.876 | 0.964 (inactive) | 0.0472 | 0.422 | -0.216 | -0.0581
CO[C@H]1COC(=O)[C@@H](C)COC(=O)[C@H](COCc2ccccc2)NC(=O)CC=C[C@H]1C | -0.325 | 1.45 | -0.156 | -0.607 | -1.58 | -1.19 | -1.43 | -0.335 (inactive) | 0.1 | -0.0672 | 0.409 | 0.0827 (inactive) | -0.704 (inactive) | 0.007 (inactive) | -1.28 | 0.456 (inactive) | -0.128 | 0.98 | -0.944 | -0.196
CCOC(=O)[C@H](CC(C)C)NC(=O)CCC1CC(OC(=O)NCCc2ccc(F)cc2)CC2(CCCC(COC(=O)NCC3CCCCC3)O2)O1 (stereo not given in full) | -0.595 | 0.101 | -0.0652 | 0.817 | 0.482 | 0.301 | 1.1 | 0.605 (inactive) | -0.0627 | -0.19 | 0.49 | -0.808 (inactive) | 0.541 (inactive) | 1.23 (inactive) | 1.12 | -0.61 (inactive) | -0.231 | 0.266 | 0.291 | 0.0069
CO[C@@H]1COC(=O)[C@@H]2CCCN2C(=O)[C@@H](C)COC(=O)CC=C[C@H]1C | -0.776 | 0.313 | -0.122 | 0.397 | 0.5 | 0.0187 | 1.02 | 0.719 (inactive) | 0.271 | 0.607 | 1.41 | -0.414 (inactive) | 0.0992 (inactive) | -1.14 (inactive) | 0.882 | -0.152 (inactive) | -0.0438 | 1.18 | 0.943 | -0.0788
C#CCCCON=C1C[C@@H](O)[C@@H](O)[C@@H]2[C@@H]3C(=O)N(C(C)(C)C)C(=O)[C@@H]3CC[C@@H]12 | 2.02 | 0.0189 | -0.0468 | -0.0755 | -0.707 | -0.107 | -0.117 | -0.305 (inactive) | 0.987 | -0.0645 | -0.227 | 0.266 (inactive) | 0.0546 (inactive) | 0.934 (inactive) | 0.148 | -0.131 (inactive) | 0.502 | -1.11 | -1.07 | -0.106
